# From PubChem BioAssay (NCATS)
# Records with an inconclusive call do not appear. A call without a number means that no potency is given here. The source made the active and inactive calls. Calls follow the shape of the dose curve; as a rule, active = well fitted inhibition curve with a large enough effect; inconclusive = small, poorly fitted or top-dose-only effect; inactive = flat fitted curve, though single readings scatter.
# Biological target: Aldehyde dehydrogenase, mitochondrial (Homo sapiens) (UniProt P05091)
# Assay: qHTS for Inhibitors of the Aldehyde Dehydrogenase Family (ALDH2) Primary screen (AID 2061308); also: nearly all actives have a fitted effect of over 55% in size
# Conditions: ALDH2 enzyme inhibition qHTS, 1536-well; series mostly up to 56 µM
row,SMILES,Potency
1,Cc1ccc(Nc2c(F)cccc2Cl)c(CC(=O)O)c1,inactive
2,COc1ccc(OC)c(N2C(=O)C(Cl)=C(N3CCCCC3)C2=O)c1,inactive
3,Cc1ccnc(NC(=S)N2CCN(c3ccc(C#N)cc3)CC2)c1,inactive
4,CN(C)c1ccc(-c2nc3ccccc3s2)cc1,inactive
5,COc1ccc(-c2nc(-c3ccc(C(=O)O)cc3)no2)cc1,inactive
6,Cc1ccc(S(=O)(=O)Nc2cccc3cccnc23)c([N+](=O)[O-])c1,inactive
7,FC(F)(F)c1ccc(N2CCN(C(=S)Nc3ccccn3)CC2)cc1,inactive
8,CCOc1ccc(CCNC(C)=O)cc1OCC,inactive
9,O=C(O)c1ccc(-c2noc(-c3ccc(Cl)cc3)n2)cc1,inactive
10,O=C(O)c1ccc(O)c2ncc(NCC3CCCN(CCc4ccccc4)C3)cc12 (stereo not given),inactive
11,CCC(=O)NC(c1cc(Cl)c2ccccc2c1O)C1CC1 (stereo not given),inactive
12,Cc1ccc(-c2ccc(=O)n(CC(=O)NCCCc3ccco3)n2)cc1,inactive
13,Cn1cc(CCn2cnc(-c3cnn(C)c3)c2-c2ccc(C#N)cc2)cn1,inactive
14,O=C(Nc1nnc(-c2ccncc2)s1)Nc1ccc(Cl)c2ccccc12,inactive
15,N#Cc1ccc(-c2nc3ccccc3s2)cc1,inactive
16,COc1cccc(CNc2ccc(S(=O)(=O)Nc3ccccn3)cc2)c1O,inactive
17,CCCCN(C)C(=O)Cn1nc(-c2ccc(C(C)=O)cc2)ccc1=O,inactive
18,COc1ccc(C(O[C@@H]2O[C@H](CO)[C@@H](O)[C@H](O)[C@H]2O)C(CO)Oc2ccc(/C=C/CO)cc2OC)cc1O (stereo not given in full),inactive
19,O=C(Nc1ccccc1C(=O)O)c1ccccc1,inactive
20,COc1ccc(O)c(-c2nc3ccccc3c(=O)n2Cc2ccccc2)c1,inactive

row,SMILES,Potency
1,COc1ccc(-c2ccc3c(N4CCOCC4)nc(N4CC(C)OC(C)C4)nc3n2)cc1CO (stereo not given),inactive
2,C=C1/C(=C/C=C2\CCC[C@@]3(C)C2CCC3[C@H](C)/C=C/[C@@H](O)C2CC2)C[C@@H](O)C[C@@H]1O (stereo not given in full),inactive
3,CNc1nc(Nc2ccc(C(=O)N3CCOCC3)cc2OC)nc2[nH]cc(Cl)c12,inactive
4,O=C1CCc2cc(S(=O)(=O)Nc3ccccc3-c3ccccc3)ccc2N1,inactive
5,COc1ccc(C2Nc3ccccc3C(=O)N2Cc2ccccc2)cc1OCc1ccc(NC(C)=O)cc1 (stereo not given),inactive
6,CC(CN1c2ccccc2Sc2ccc(S(=O)(=O)N(C)C)cc21)N(C)C (stereo not given),inactive
7,O=C(O)c1cccc(-c2noc(-c3ccccc3Cl)n2)c1,inactive
8,CC(C)c1ccccc1-c1nccc(NCc2ccc(-c3cccnc3)cc2)n1,inactive
9,COc1cccc(-c2nc(-c3cccc(C(=O)O)c3)no2)c1,inactive
10,Cc1ccc(-c2ccc(=O)n(CC(=O)NCCc3ccccc3)c2)cc1,inactive
11,COc1ccc(C[C@H](C)NC[C@@H](O)c2ccc(O)c(NC=O)c2)cc1,inactive
12,O=C(O)c1cccc(-c2noc(-c3ccc(Cl)cc3)n2)c1,inactive
13,FC(F)(F)c1cc(Cl)cc(-c2ccc(CNc3nc(-c4ccccc4C(F)(F)F)nc4ccccc34)cc2)c1,inactive
14,O=C(O)c1ccc(-c2noc(-c3ccc(C(F)(F)F)cc3)n2)cc1,inactive
15,CC1=CC2=C(C)C(=O)[C@](C)(O)[C@H](O)C2=CO1,inactive
16,Fc1cc(Nc2nc(-c3ccncc3)nc3ccccc23)ccc1OC(F)(F)F,inactive
17,C=C1CC[C@@H](O)[C@]2(C)CC[C@H]3C(=C)C(=O)O[C@@H]3[C@@H]12,inactive
18,CC(C)(C)OC(=O)N1CCN(c2ccc(NCc3ccoc3-c3ccc(C#N)cc3)cc2)CC1,inactive
19,O=C(O)c1cccc(-c2noc(-c3ccc(C(F)(F)F)cc3)n2)c1,inactive
20,Cc1ccnc(NC(=S)N2CCc3cccc(C(F)(F)F)c3C2)c1,inactive
